# Screening results (PubChem BioAssay)
# A selection: hits, their analogues and other compounds. The true share with any hit is near 1.5%.
# BLM inh-1: blocks DNA unwinding by human BLM helicase; P54132; recombinant BLM DNA unwinding, fluorescence dequenching; Potency, µM (doses to about 56.1 µM), without a hit: top-dose activity change, negative = inhibition, usual class: inhibitors; actives 0.2% (n = 350,000); AID 2528;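 also: potency is read from the fitted curve at half-maximal effect; plate controls were vehicle for no effect and no enzyme for full effect; nearly all actives have a fitted effect of over 35% in size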
# RECQ1 inh-1: blocks DNA unwinding by human RECQ1; P46063; RECQ1 DNA unwinding, red fluorescence kinetic read; Potency, µM (highest dose often 57.3 µM), for the others: at the highest dose activity, negative = inhibition, usual class: inhibitors; actives 0.54% (n = 240,000); AID 2549;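 also: potency is read from the fitted curve at half-maximal effect; plate controls were vehicle for no effect and no enzyme for full effect; nearly all actives have a fitted effect of over 30% in size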
#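 50 nM RECQ1T1 preincubated 15 min with compound in Tris pH 8.0 buffer with MgCl2, DTT, Tween-20 and 2.5 ug/ml poly(dI-dC); started with 200 nM TAMRA/BHQ-2 forked duplex and 2 mM ATP. Unwinding read as fluorescence (525/598 nm), two reads 2 h apart.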
# PI5P4K alpha inh: inhibitors of human PI5P4K alpha | actives 1.2% (n = 330,000) | AID 652105 | PI5P4Kalpha enzyme, ADP-Glo luminescence, 60 min; hits give low values | max response, %; active = max response of -50% or lower; inconclusive = between -30% and -50%; inactive = -30% or higher; also: value at the top dose of about 77 µM
#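 Controls without substrate or without enzyme flank wells where PI5P4Kalpha converts substrate using 5 microM ATP (final). Incubation lasts 60 minutes at room temperature; ADP formed is read by ADP-Glo luminescence.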
# FEN1 inhibitor: human FEN1 inhibition. P39748. Recombinant FEN1 flap cleavage, fluorescence, 15 min. Potency, µM (series often up to 114 µM), for the others: top-dose activity change, negative = inhibition, actives largely listed as inhibitors. actives 0.35% (n = 390,000). AID 588795; also: potency is read from the fitted curve at half-maximal effect; nearly all actives have a fitted effect of over 65% in size
#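 In this screen, 50 nM flap DNA substrate was added to 10 nM FEN1 pretreated with compound for 15 min at room temperature; cleavage was followed with reads at 0 and 15 min, and Hill fitting gave concentration–response parameters.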
# GCN5L2 inh: GCN5L2 (KAT2A) acetyltransferase inhibition. Q92830. GCN5L2 HAT assay, ThioGlo1 CoA-SH fluorescence. Potency, µM (highest dose often 58.9 µM), for the others: at the highest dose activity change, negative = inhibition, most hits filed as inhibitors. actives 0.21% (n = 390,000). AID 504327; also: potency is read from the fitted curve at half-maximal effect
#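 Free CoA generated was detected with ThioGlo1 (50uM) fluorescence at Ex340nm/Em540nm, read immediately and after 20 min at room temperature. Enzyme, 20 nM in HEPES pH 7.5 buffer, saw compounds 15 min before adding 75uM H3(1-25) peptide and 70uM acetyl-CoA.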
# APE1 inh-1: blocks human APE1 abasic DNA cleavage | P27695 | recombinant APE1, TAMRA/BHQ-2 abasic DNA cleavage fluorescence | Potency, µM (doses to about 65.8 µM), for inactives: top-dose activity change, negative = inhibition, actives largely listed as inhibitors | actives 0.35% (n = 350,000);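 also: potency is read from the fitted curve at half-maximal effect; plate controls were vehicle for no effect and reference inhibitor for full effect; nearly all actives have a fitted effect of over 55% in size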
# Target sequence (P27695 whole entry, looked up): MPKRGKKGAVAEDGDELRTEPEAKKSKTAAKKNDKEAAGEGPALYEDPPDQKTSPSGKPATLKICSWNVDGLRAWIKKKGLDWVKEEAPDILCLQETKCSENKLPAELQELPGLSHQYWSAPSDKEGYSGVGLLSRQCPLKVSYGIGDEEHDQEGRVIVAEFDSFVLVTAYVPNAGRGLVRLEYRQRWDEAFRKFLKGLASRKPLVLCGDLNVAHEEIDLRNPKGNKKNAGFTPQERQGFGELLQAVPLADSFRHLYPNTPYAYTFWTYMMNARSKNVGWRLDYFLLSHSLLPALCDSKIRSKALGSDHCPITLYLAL
#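 Quantitative HTS: incision of a TAMRA/BHQ-2 double-stranded substrate bearing a tetrahydrofuran abasic site by 0.75 nM APE1 raises fluorescence. Substrate 50 nM final, added after 15 min compound preincubation at room temperature; progress as third-minus-first kinetic read difference.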
# APE1 dye cs: DNA dye displacement counter-screen activity; shares compounds with APE1 inh-1; Potency, µM (titrated, usually from 28.5 µM), for inactives: top-dose activity change, negative = inhibition, actives largely listed as inhibitors; DNA fluorescent dye displacement counterscreen, fluorescence; AID 2564; actives 7% (n = 480);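 also: loss of thiazole orange fluorescence as the dye is displaced from duplex DNA; potency is read from the fitted curve at half-maximal effect; 0% = ThO with dsDNA and no compound and -100% = ThO without dsDNA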
# EndoIV counter: counter-screen for APE1 inhibitors: inhibitors of E. coli endonuclease IV; actives 4% (n = 560); shares compounds with APE1 inh-1; AID 2565; E. coli Endo IV, fluorogenic AP-site DNA cleavage; Potency, µM (top dose mostly 27.1 µM), without a hit: top-dose activity change, negative = inhibition, actives largely listed as inhibitors;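 also: potency is read from the fitted curve at half-maximal effect; plate controls were uninhibited enzyme wells for no effect and no enzyme buffer wells for full effect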
# APE1 inh-2: APE1 (human) endonuclease inhibition, confirmation | shares compounds with APE1 inh-1 | purified APE1, fluorogenic abasic-site DNA cleavage | Potency, µM (titrated, usually from 57.1 µM), without a hit: at the top dose activity change, negative = inhibition, most hits filed as inhibitors | actives 44% (n = 750); also: potency is read from the fitted curve at half-maximal effect; nearly all actives have a fitted effect of over 30% in size
# APE1 FP: compounds that displace a DNA probe from human APE1; shares compounds with APE1 inh-1; APE1 binding to TAMRA-labelled double-stranded DNA, fluorescence polarization displacement; Potency, µM (series often up to 28.5 µM), inactives show at the highest dose activity, negative = inhibition, most hits filed as inhibitors; actives 7% (n = 480); also: potency is read from the fitted curve at half-maximal effect
# BLM inh-2: confirmation of inhibitors of human Bloom syndrome helicase BLM | Potency, µM, without a hit: max response, negative = inhibition, most hits filed as inhibitors | BLM DNA unwinding, fluorescence quenching, biochemical | shares compounds with BLM inh-1 | AID 2585 | actives 40% (n = 220);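 also: strand separation dequenches TAMRA so unwinding raises red fluorescence; potency is read from the fitted curve at half-maximal effect; series mostly up to about 69 µM; nearly all actives have a fitted effect of over 45% in size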
# RECQ1 conf: confirmation of human RECQ1 helicase inhibitors | AID 2708 | RECQ1 helicase DNA unwinding, fluorescence | shares compounds with RECQ1 inh-1 | actives 28% (n = 610) | Potency, µM (doses to about 229 µM), without a hit: top-dose activity change, negative = inhibition, actives largely listed as inhibitors; also: potency is read from the fitted curve at half-maximal effect; nearly all actives have a fitted effect of over 45% in size
# ADP FP counter: displaces ADP in a fluorescence polarization counter-screen for RECQ1 hits. ADP fluorescence polarization displacement counterscreen. shares compounds with RECQ1 inh-1. AID 2711. actives 27% (n = 530). Potency, µM (doses to about 228 µM), without a hit: top-dose activity change, negative = inhibition, hits mostly inhibitors; also: potency is read from the fitted curve at half-maximal effect; nearly all actives have a fitted effect of over 45% in size
# RECQ1 inh-2: confirmation of human RECQ1 helicase inhibitors | actives 15% (n = 1,100) | shares compounds with RECQ1 inh-1 | recombinant RECQ1 DNA unwinding, red fluorescence | Potency, µM (series often up to 119 µM), without a hit: at the highest dose activity, negative = inhibition, usual class: inhibitors; also: potency is read from the fitted curve at half-maximal effect; nearly all actives have a fitted effect of over 50% in size
# * = called active by the depositor; i = inactive; ? = inconclusive; . = not tested or not shown; [ ] = another dose, or the depositor's remark. Unless noted, calls follow the shape of the dose curve; as a rule, active = well fitted curve in the direction sought with a large enough effect; inconclusive = small, poorly fitted or top-dose-only effect, or another doubt; inactive = no such curve, though single readings can be large; an effect the other way counts as inactive or inconclusive. Unless noted, % is scaled to controls: 0 for no effect and ±100 for the full control effect.
SMILES,BLM inh-1,RECQ1 inh-1,PI5P4K alpha inh,FEN1 inhibitor,GCN5L2 inh,APE1 inh-1,APE1 dye cs,EndoIV counter,APE1 inh-2,APE1 FP,RECQ1 conf,ADP FP counter,RECQ1 inh-2,others
COc1ccc(N2Cc3cccc(C(=O)O)c3C2=O)cc1,16µM*,14µM*,?,-16%,?,13µM*,4%,-1%,4µM*,?,25µM*,-32%[91.9 µM],4.5µM*,BLM inh-2=16µM*
O=C(C[n+]1csc2ccccc21)c1ccc(I)cc1,.,.,.,-13%,.,.,.,.,.,.,.,.,.,
O=C(O)COc1c(Cl)cc(/C=C2\NC(=O)NC2=O)cc1Br,0%,i,?,-2%,2%,3%,.,.,.,.,.,.,.,
O=C(CCOc1ccccc1)NO,.,.,.,-2%,.,.,.,.,.,.,.,.,.,
Clc1ccc(Nc2nc(N3CCOCC3)nc(N3CCOCC3)n2)cc1Cl,0%,.,-6,-11%,-12%,-21%,.,.,.,.,.,.,.,
O=c1cc(-c2ccc(O)cc2)oc2cc(O)c(C3OC(CO)C(O)C(O)C3O)c(O)c12 (stereo not drawn),-16%,?,-19,?,0%,7.1µM*,-10%,-1%,13µM*,2%,.,.,50µM*,
CCCSC1=N/C(=C\C=C\c2ccco2)C(=O)S1,20µM*,7.9µM*,-67*,50µM*,-23%,4µM*,-3%,18%,?,?,32µM*,13µM*,?,
CC(=O)c1cccc(S(=O)(=O)N2CCCC(c3nc(-c4ccc(C)o4)no3)C2)c1 (stereo not drawn),-4%,?,.,-18%,-19%,0%,.,.,.,.,.,.,-28%,
O=C(Cn1cnc2sc(-c3ccccc3)cc2c1=O)NCc1ccco1,18µM*,20µM*,-83*,?,?,32µM*,11%,-11%,8.9µM*,?,40µM*,-22%[91.9 µM],.,BLM inh-2=?
NS(=O)(=O)c1ccc(-c2ccc(/C=C3\SC(=S)N(C4CCS(=O)(=O)C4)C3=O)o2)cc1 (stereo not drawn),0%,-1%,-10,-20%,-18%,-3%,.,.,.,.,.,.,.,
